Where “and” joins values, the source holds several entries; their conditions need not be identical. Identical values can stand only once. About 2,000 (36%) of roughly 5,500 compounds were called active. About 18% were inconclusive and are not listed. Cut-off read from the data, not from the text of the source: active = normalized growth mostly below about 0.91 (no sharp cut-off); inconclusive = no clear call, values can overlap the other calls; inactive = mostly above about 0.92. Some of the results follow.
Test: chemical genetic growth profiling, strain panel (AID 1159580);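 note: tested at 20 µM; growth read once vehicle control cultures reached saturation at 30 °C; 1 = growth at the plate median or of vehicle wells; lower values mean less growth of the strain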
Settings: S. cerevisiae deletion strains, growth OD

Measured: normalized growth

C[C@]12CCC3c4ccc(O)cc4CCC3C1CC[C@@H]2O (some centres undefined)
active: locus YBR021W, strain FUR4, hits give low values 0.783 | locus YDR137W, strain rgp1, hits give low values 0.83 | locus YDR195W, strain ref2 1.27 [resistant] | locus YDR392W, strain spt3, hits give low values 0.639 | locus YGL253W, strain hxk2, hits give low values 0.895 | locus YGR252W, strain gcn5, hits give low values 0.735 | locus YJL164C, strain tpk1, hits give low values 0.916
inactive: locus YAL013W, strain DEP1, hits give low values 1.01 | locus YAL021C, strain ccr4, hits give low values 0.983 | locus YAL026C, strain drs2, hits give low values 0.943 | locus YAL030W, strain snc1, hits give low values 1.01 | locus YBL061C, strain skt5, hits give low values 0.961 | locus YBR009C, strain hhf1, hits give low values 0.91 | locus YBR023C, strain chs3, hits give low values 0.992 | locus YBR171W, strain sec66, hits give low values 1.01 | locus YBR229C, strain ROT2, hits give low values 1.01 | locus YBR231C, strain swc5, hits give low values 0.946 | locus YBR279W, strain paf1, hits give low values 0.993 | locus YCL011C, strain gbp2, hits give low values 0.988 | locus YCL016C, strain dcc1, hits give low values 0.975 | locus YCL029C, strain bik1, hits give low values 0.996 | locus YCL061C, strain MRC1, hits give low values 0.988 | locus YCL069W, strain vba3, hits give low values 1.01 | locus YCR088W, strain abp1, hits give low values 1.03 | locus YDL005C, strain med2, hits give low values 1.02 | locus YDL035C, strain GPR1, hits give low values 0.912 | locus YDL040C, strain nat1, hits give low values 1.02 | locus YDL074C, strain BRE1, hits give low values 0.882 | locus YDL101C, strain DUN1, hits give low values 1 | locus YDL185W, strain tfp1, hits give low values 0.979 | locus YDL192W, strain arf1, hits give low values 0.958 | locus YDR001C, strain nth1, hits give low values 1.03 | locus YDR069C, strain doa4, hits give low values 1 | locus YDR101C, strain arx1, hits give low values 0.958 | locus YDR150W, strain NUM1, hits give low values 1.03 | locus YDR159W, strain sac3, hits give low values 0.954 | locus YDR162C, strain NBP2, hits give low values 0.987 | locus YDR297W, strain sur2, hits give low values 0.992 | locus YDR318W, strain mcm21, hits give low values 0.996 | locus YDR334W, strain swr1, hits give low values 1.02 | locus YDR335W, strain msn5, hits give low values 0.985 | locus YDR388W, hits give low values 0.997 | locus YDR502C, strain sam2, hits give low values 0.973 | locus YEL003W, strain gim4, hits give low values 0.921 | locus YEL037C, strain rad23, hits give low values 1.02 | locus YEL061C, strain CIN8 (second series), hits give low values 1.01 | locus YEL061C, strain CIN8, hits give low values 1.02 | locus YER015W, strain faa2, hits give low values 0.981 | locus YER016W, strain bim1, hits give low values 0.969 | locus YER110C, hits give low values 0.989 | locus YER111C, strain swi4, hits give low values 1.03 | locus YER155C, strain BEM2 (second series), hits give low values 1.04 | locus YER155C, strain BEM2, hits give low values 1.03 | locus YER167W, strain BCK2, hits give low values 1 | locus YFR010W, strain ubp6, hits give low values 1 | locus YGL078C, strain dbp3, hits give low values 0.934 | locus YGL086W, strain mad1, hits give low values 0.953 | locus YGL167C, strain pmr1, hits give low values 1.01 | locus YGL173C, strain kem1, hits give low values 0.968 | locus YGL227W, strain vid30, hits give low values 1.03 | locus YGL240W, strain doc1, hits give low values 0.96 | locus YGL248W, strain PDE1, hits give low values 0.981 | locus YGR078C, strain PAC10, hits give low values 0.967 | locus YGR135W, strain pre9, hits give low values 0.949 | locus YHR013C, strain ard1, hits give low values 0.996 | locus YHR027C, strain rpn1, hits give low values 1.01 | locus YHR030C, strain SLT2, hits give low values 1.03 and 0.961 | locus YHR079C, strain IRE1 (second series), hits give low values 1.01 | locus YHR079C, strain IRE1, hits give low values 0.954 | locus YHR094C, strain hxt1, hits give low values 1.01 | locus YHR129C, strain ARP1, hits give low values 1 | locus YHR142W, strain chs7, hits give low values 0.891 | locus YHR200W, strain rpn10, hits give low values 1 | locus YIL066C, strain RNR3, hits give low values 0.955 | locus YIL073C, strain SPO22, hits give low values 0.936 | locus YIL125W, strain kgd1, hits give low values 1 | locus YIR030C, strain dcg1, hits give low values 1 | locus YJL092W, strain hpr5, hits give low values 1.03 | locus YJL095W, strain BCK1 (second series), hits give low values 0.997 | locus YJL095W, strain BCK1, hits give low values 0.978 and 0.961 | locus YJL115W, strain asf1, hits give low values 1.02 | locus YJL129C, strain trk1, hits give low values 0.889 | locus YJL134W, strain LCB3, hits give low values 1.02 | locus YJL154C, strain vps35, hits give low values 1.02 | locus YJL166W, strain qcr8, hits give low values 0.971 | locus YJL168C, strain set2, hits give low values 0.997 | locus YJL187C, strain SWE1 (second series), hits give low values 0.966 | locus YJL187C, strain SWE1, hits give low values 1.01 | locus YJR043C, strain POL32, hits give low values 0.938

From PubChem BioAssay AID1159580 (chemical genetic matrix, 2015)
